The values below come from ChEMBL document CHEMBL3433997, “St. Jude Leishmania screening dataset” (2016).

As usually defined, the inhibition is the relative decrease from the control value, in per cent.

Common to all, as to type: functional
In assay [1] the target is Solute carrier family 2, facilitated glucose transporter member 1 (Homo sapiens) (UniProt P11166). Put plainly: ST_JUDE_LEISH: Cytotoxicity at 2uM final concentration against transgenic Leishmania Mexicana promastigotes LmGLUT1 that are glucose transport deficient and complemented with the human glucose transporter GLUT1. Activity is measured by DNA content using SYBR green in vitro.
Chain of Solute carrier family 2, facilitated glucose transporter member 1 (Homo sapiens) (P11166 whole entry): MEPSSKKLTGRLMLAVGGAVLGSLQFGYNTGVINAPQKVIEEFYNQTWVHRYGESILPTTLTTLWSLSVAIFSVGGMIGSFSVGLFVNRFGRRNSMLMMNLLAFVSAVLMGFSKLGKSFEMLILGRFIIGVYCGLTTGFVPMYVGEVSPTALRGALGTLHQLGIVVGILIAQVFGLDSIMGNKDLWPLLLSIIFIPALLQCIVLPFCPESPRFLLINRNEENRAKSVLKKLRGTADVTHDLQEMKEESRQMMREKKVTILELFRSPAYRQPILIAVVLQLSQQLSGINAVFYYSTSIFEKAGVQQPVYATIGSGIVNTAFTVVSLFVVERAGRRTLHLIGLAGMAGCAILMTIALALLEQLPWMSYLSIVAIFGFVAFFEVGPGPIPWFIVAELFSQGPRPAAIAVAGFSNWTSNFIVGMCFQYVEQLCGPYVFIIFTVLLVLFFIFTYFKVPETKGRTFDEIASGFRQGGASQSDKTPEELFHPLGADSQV

Assay [2] concerns the target Hexose transporter 1 (Plasmodium falciparum) (UniProt O97467). Briefly: ST_JUDE_LEISH: Cytotoxicity at 2uM final concentration against transgenic Leishmania Mexicana promastigotes LmPfHT that are glucose transport deficient and complemented with the Plasmodium falciparum hexose transporter. Activity is measured by DNA content using SYBR green in vitro.
The target in assay [3] is Glucose transporter (Leishmania mexicana) (UniProt O61059). Put plainly: ST_JUDE_LEISH: Cytotoxicity at 2uM final concentration against transgenic Leishmania Mexicana promastigotes LmGT2 that are glucose transport deficient and complemented with the L. Mexicana glucose transporter 2. Activity is measured by DNA content using SYBR green in vitro.

Take `O=C(Nc1ccc(N2CCCN(Cc3cccc(F)c3)CC2)cc1)c1ccc(F)cc1`: the inhibition came out at 4.73% in assay [1], 5.55% in assay [2] and 5.51% in assay [3].
`CNC(=O)c1ccccc1Nc1nc(Nc2cccnc2)ncc1C`: the inhibition is -2.88% in assay [1], -0.32% in assay [2] and -0.69% in assay [3].
The like results for `Cc1cc(N(C)C2CCN(CC3CCCCC3)C2)nc(Nc2ccc(Br)cc2)n1` (stereo not given) were, in that order, 2.84%, 4.85% and 2.06%.
The like results for `O=C(c1ccc(-c2ccc(-c3nc4ccccc4[nH]3)s2)cc1)N1CCCCC1CN1CCC(O)C1` (stereo not given) were, in that order, 3.07%, 2.95% and 4.01%.
The matching figures for `CC(=O)Nc1ncc(C(=O)Nc2cccc(-c3cccc(-c4nc5ccccc5[nH]4)c3)c2)s1`: 1.58%, 1.44% and 6.64%.
Take `C[C@@H](Oc1cc(-n2cnc3ccc(OCC4CCN(S(C)(=O)=O)CC4)cc32)sc1C(N)=O)c1ccccc1C(F)(F)F`: the inhibition in assay [1] was 11.6%; in assay [2], 9.1%; in assay [3], 4.63%.
The like results for `Cc1nccc2c(NC(=O)N[C@@H]3CCN(c4ncc(C(F)(F)F)cc4Br)C3)cccc12` were, in that order, 1.06%, 1.71% and 0.74%.
The matching figures for `CCCn1c(Sc2ccc(C#N)c([N+](=O)[O-])c2)nnc1-c1ccc(N(C)C)cc1`: 5.64%, 4.8% and 3.14%.
As for `CCCCn1c(Sc2ccc(C#N)c([N+](=O)[O-])c2)nnc1-c1cccc(Cl)c1`, the inhibition in assay [1] is 4.8%; in assay [2], 6.03%; in assay [3], 5.83%.
For `COc1cc(C(=O)N2N=C(c3c(-c4ccccc4)c4cc(Br)ccc4[nH]c3=O)CC2c2cccc([N+](=O)[O-])c2)cc(OC)c1OC` (stereo not given), the inhibition in assay [1] worked out at 3.48%; in assay [2], 3.48%; in assay [3], 3.79%.
Consider `COc1ccc2ncc(F)c(CCN3CCC(NCc4cc5c(cn4)OCCS5)CC3)c2c1`, for which the inhibition worked out at 57.8% in assay [1], 66.5% in assay [2] and 80.3% in assay [3].
The like results for `Fc1ccc2[nH]ccc(=NN=CC=Cc3ccccc3)c2c1` were, in that order, 1.52%, 3% and -2.56%.
The like results for `Cc1cccc2nc(-c3ccc(-c4ccc(CNCc5ccc(CN)cc5)cc4)cc3)[nH]c12` were, in that order, 7.89%, 5.94% and 2.77%.
The like results for `O=C(/C=C/c1ccc(F)cc1)NC1CCC(CCN2CCCN(c3ccc(C(F)(F)F)cn3)CC2)CC1` (stereo not given) were, in that order, 1.97%, -0.46% and -1.02%.
Regarding `CCCc1cc(C(=O)N[C@@H](Cc2ccccc2)[C@H](O)CNC(C)(C)c2cccc(OC)c2)c(F)c(N2CCCC2=O)c1`, the inhibition in assay [1] stood at 9.67%; in assay [2] it was 7.94%; in assay [3], 9.99%.
The matching figures for `CCN1CCCC(CNC(=O)/C(=C/C=C/c2cc3cc(Cl)c(Cl)cc3[nH]2)OC)C1` (stereo not given): -0.41%, 1.17% and 1.2%.
The like results for `Fc1ccc2[nH]c(-c3ccc(-c4cccc(CN5CCN(CCN6CCOCC6)CC5)c4)cc3)nc2c1` were, in that order, 4.48%, 3.16% and 1.99%.
The like results for `c1cc(CN2CCCCC2)cc(OCCCNc2ccnc3ccccc23)c1` were, in that order, 18%, 7.87% and 5.12%.
For `FC(F)(F)c1ccc2[nH]c(-c3ccc(-c4ccc(CNCCN5CCNCC5)cc4)cc3)nc2c1`, the inhibition is -1.44% in assay [1], 0.13% in assay [2] and -1.25% in assay [3].
The like results for `NCc1ccc(CNCc2cccc(-c3ccc(-c4nc5cc(C(F)(F)F)ccc5[nH]4)cc3)c2)cc1` were, in that order, 2.92%, 1.34% and 0.8%.
For `Cc1cc(NCCC(=O)Nc2ccccc2)nc(NCCOc2ccccc2)n1`, the inhibition was -0.01% in assay [1], -0.67% in assay [2] and -1.58% in assay [3].
The matching figures for `O=C(Nc1ccc(C(F)(F)F)cc1)NC1CCN(c2ccnc3ccccc23)C1` (stereo not given): 8.02%, 7.55% and 7.55%.
The like results for `CN(c1ccc(NC(=O)Nc2cc(C(C)(C)C)on2)cc1)c1ccnc(NCCOC(=O)Nc2cc(C(C)(C)C)on2)n1` were, in that order, 10.6%, 7.48% and 11.5%.
Consider `COC(=O)c1ccccc1COc1ccc(CC2(NC(=O)[C@H](Nc3ccc(C#N)c4ccccc34)C(C)(C)C)CCCC2)cc1`, for which the inhibition in assay [1] turned out to be 4.44%; in assay [2], 4.29%; in assay [3] it was 2.22%.
The matching figures for `CN1CCN(CCCN(Cc2cccc(-c3ccc(CNC4CCCC4)cc3)c2)C(=O)/C=C/c2ccccc2)CC1`: 6.1%, 7.29% and 4.93%.
The like results for `Cc1cccc(-c2cccc3c(NC(=O)N4CCc5cc6nccc(N7CCN8CCC[C@H]8C7)c6cc54)cccc23)n1` were, in that order, 0.18%, 0.95% and 1.48%.
The matching figures for `Cc1[nH]c(C)c(-c2ccc(Br)cc2)c(=O)c1Cl`: 4.57%, 3.47% and 3.22%.
Take `Cc1[nH]c(-c2ccc(F)cc2)cc1C(=O)NC1CCN(Cc2ccccc2)CC1`: the inhibition in assay [1] was 1.59%; in assay [2], 3.23%; in assay [3] it was -0.98%.
The matching figures for `O=S(=O)(NCCN1CCCC1)c1ccc(-c2ccc(CNCc3ccsc3)cc2)cc1`: 13.4%, 6.54% and 5.55%.
The like results for `O=C(NCCCCN1CCC(c2ccc3c(c2OCCCO)CCCC3)CC1)c1ccc(-c2ccc(C(F)(F)F)cc2)c(CO)c1` were, in that order, -0.96%, -0.59% and -0.61%.
The like results for `CCCCCOc1ccc(C(O)C(CN2CCCCC2)c2ccccc2)cc1` (stereo not given) were, in that order, 5.64%, 4.91% and 5.39%.
Turning to `COc1cccc2cc(C(=O)N[C@@H](CC(C)C)C(=O)N[C@H](/C=N/N3C(=O)CN(Cc4ccccc4)C3=O)CCc3ccccc3)oc12`, the inhibition was 7.07% in assay [1], 8.34% in assay [2] and 6.11% in assay [3].
The like results for `CC1(C)NC(N)=NC(=N)N1OCOc1ccc(Cl)cc1` were, in that order, 3.62%, 1.85% and 4.23%.
On to `Cc1[nH]c(C)c(-c2ccc(OCc3ccccc3C(F)(F)F)nc2)c(=O)c1Br`, for which the values for the inhibition in assay [1], in assay [2] and in assay [3] were 4.88%, 6.13% and 1.94%, respectively.
Take `Cc1cc(=NN=CC=Cc2ccccc2)c2ccc(F)cc2[nH]1`: the inhibition in assay [1] is -1.45%; in assay [2], 2.91%; in assay [3], -0.62%.
